{"source": "PubChem BioAssay AID1898", "about": "(National Center for Advancing Translational Sciences (NCATS), 2009)", "note": "The list shows a part of the results. Results filed as inconclusive are left out. The source made the active and inactive calls. The call rests on the fitted dose curve; in most records, active means well fitted curve in the direction sought with a large enough effect; inconclusive means small, poorly fitted or top-dose-only effect, or another doubt; inactive means no such curve, though single readings can be large or run the other way."}
{"test": "Secondary assay for Activators of Human Pyruvate Kinase M2 isoform - Cell Titer Glo cytotoxicity assay", "conditions": "HeLa viability, CellTiter-Glo ATP luminescence, 24 h; series mostly up to 57.5 µM", "experimental": "NIH Chemical Genomics Center [NCGC] Matthew G. Vander Heiden, M.D., Ph.D. [Harvard Medical School, 77 Avenue Louis Pasteur, Boston, MA 02115] MLPCN Grant: 1 R03 MH085679-01 NCGC Assay Overview: We have identified a series of activators of the M2 isoform of human pyruvate kinase. The assay described here examines the cytotoxicity of these compounds by measuring the total ATP content of Hela cells after 24 hrs of exposure to compound.\nAssay Protocol: 500 Hela cells/ 4ul in media (DMEM with high glucose, 10% FBS, 1x Pen Strep, 1x NEAA) were dispensed into a white solid 1536-microwell plate with a Thermo Multidrop. The plates were incubated at 37 degrees Celsius for 24 hours. The cells were then treated with compounds using the Kalypsys pin tool, delivering 23 nl of test compounds and the control doxorubicin. The plates were then incubated for an additional 24 hours at 37 degrees C after which 4 ul of Promega Cell-Titer Glo was dispensed using the Thermo Multidrop. The plates were incubated at room temperature for 10 min before reading luminescence on the Perkin Elmer ViewLux with images collected with 2x binning and a 5 sec exposure time."}
{"smiles": "O=C(NCc1ccccn1)c1c(O)c2c([nH]c1=O)CCCC2", "outcome": "inactive"}
{"smiles": "Cn1c2cc(B(O)O)sc2c2cnn(Cc3ccccc3F)c(=O)c21", "outcome": "inactive"}
{"smiles": "Cc1ccc(Cn2ncc3c4sc(C)cc4n(C)c3c2=O)c(C)c1", "outcome": "inactive"}
{"smiles": "CN(C)N=Nc1ccc2nc[nH]c2c1", "outcome": "inactive"}
{"smiles": "CC(=O)c1cc(C#N)c(SCC(=O)Nc2nccs2)nc1C", "outcome": "inactive"}
{"smiles": "O=S(=O)(NC1CCN(S(=O)(=O)c2ccc3c(c2)OCCO3)CC1)c1c(F)cccc1F", "outcome": "inactive"}
{"smiles": "O=C(NCc1cccs1)C1CCN(S(=O)(=O)c2ccc3c(c2)OCCO3)CC1", "outcome": "inactive"}
{"smiles": "CSc1nc2ccc(S(=O)(=O)N3CCc4ccccc43)cc2s1", "outcome": "inactive"}
{"smiles": "O=C(c1c(F)cccc1F)N1CCN(S(=O)(=O)c2ccc3c(c2)OCCO3)CC1", "outcome": "inactive"}
{"smiles": "O=S(=O)(NCCCCCCNS(=O)(=O)c1c(F)cccc1F)c1ccc2c(c1)OCCO2", "outcome": "inactive"}
{"smiles": "O=S(=O)(NCC1CN(S(=O)(=O)c2ccc3c(c2)OCCO3)C1)c1c(F)cccc1F", "outcome": "inactive"}
{"smiles": "Cc1cc2c(s1)c1cnn(Cc3c(F)cccc3Cl)c(=O)c1n2C", "outcome": "inactive"}
